Assay [1] concerns Plasmodium falciparum Sir2 (PF13_0152, Sir2A). The assay can be described thus: pfSir2 binders on small-molecule microarrays, primary screen, biochemical, small-molecule microarray, 635 nm fluorescence (AID 1098).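 Further: score merges spot fluorescence intensity with its signal-to-noise ratio.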 The conditions noted are these: small-molecule microarray binding, fluorescence 635 nm; higher = more signal.
The nature of assay [2]: small-molecule microarray binders of probe aDKK1, primary screen, biochemical, biotinylated probe, 635/667 nm fluorescence (AID 1099).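 Further: score merges 667nm spot fluorescence with signal to noise across triplicate slides.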 Conditions: higher = more signal.
The nature of assay [3]: small-molecule microarray binders of probe aCHRDL2, primary screen, biochemical, biotinylated probe, 635/667 nm fluorescence (AID 1100). Conditions: higher = more signal.
Assay [4] in a line: splicing luciferase reporter signal modulators, primary screen, spliceosome inhibition project, cell-based, HEK293, splice +/- reporter (AID 1101).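 Further: HEK293 cells carrying a splicing-competent luciferase reporter gene; test concentration not given here.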 The conditions noted are these: luminescence, 24 h, higher = more signal, called active from +8 up or from −8 down.
Assay [5] has as its target Fibroblast growth factor 10 (Homo sapiens) (UniProt O15520). Nature of the assay: FGF10 binders on small-molecule microarrays, primary screen, biochemical, small-molecule microarray, 635 nm fluorescence (AID 1102). Conditions: FGF10 binding, fluorescence 635 nm, higher = more signal.
The subject of assay [6] is glycogen synthase kinase-3 (GSK3A per assay name; protocol says GSK3B). Nature of the assay: GSK3 binders on small-molecule microarrays, primary screen, biochemical, small-molecule microarray, 635 nm fluorescence, GSK3A (AID 1103). Further: the record names both GSK3A and GSK3B. The conditions noted are these: small-molecule microarray binding, fluorescence 635 nm; higher = more signal.
Assay [7] addresses Epidermal growth factor receptor (Homo sapiens) (UniProt P00533). The assay can be described thus: EGFR binders on small-molecule microarrays, primary screen, biochemical, small-molecule microarray, 635 nm fluorescence (AID 1104).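 Further: score merges 667 nm emission intensity with spot signal to noise over triplicate slides.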 Conditions: EGFR binding, higher = more signal.
Assay [8] addresses Follistatin-related protein 3 (Homo sapiens) (UniProt O95633). The assay can be described thus: FSTL3 binders on small-molecule microarrays, primary screen, biochemical, small-molecule microarray, 635 nm fluorescence (AID 1105).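 Further: score merges emission near 667 nm and signal to noise per printed spot across three slides.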 The conditions noted are these: FSTL3 binding, higher = more signal.
In assay [9] the target is Dickkopf-related protein 1 (Homo sapiens) (UniProt O94907). The assay can be described thus: DKK1 binders on small-molecule microarrays, primary screen, biochemical, small-molecule microarray, 635 nm fluorescence scan (AID 1106).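 Further: score merges emission near 667 nm with signal to noise over three replicate slides.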 The conditions noted are these: DKK1 binding, higher = more signal.
Assay [10] relates to Inhibin beta A chain (activin A). The assay can be described thus: INHBA (activin A) binders on microarrays, primary screen, biochemical, small-molecule microarray, 635 nm fluorescence scan (AID 1107).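 Further: mouse activin A protein probed at 4.33 µg/mL on printed slides; score merges bound-protein fluorescence near 667 nm with spot signal-to-noise.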 Conditions: small-molecule microarray binding, higher = more signal.
The subject of assay [11] is Human papillomavirus type 1a protein E7 (residues 44-93). Nature of the assay: HPV1a E7 fragment binders on microarrays, primary screen, biochemical, small-molecule microarray, residues 44-93, 635 nm fluorescence (AID 1108).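 Further: E7 fragment applied at 1 µg/mL in TBST for 1 h at 4 C; score combines spot fluorescence with its signal to noise ratio.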 Conditions: small-molecule microarray binding, fluorescence 635 nm; higher = more signal.
Assay [12] can be described thus: modulators of HCV replicon luciferase signal, primary screen, HCV replication inhibitor project, Huh7 cells, luciferase reporter (AID 1109).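 Further: huh7 hepatoma cells harbouring a luciferase neomycin HCV replicon reporter; luciferase luminescence as measure of HCV replicon replication; test concentration not given here.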 Conditions: 48 h, higher = more signal. For orientation: In antiviral work, replicon cells carry a viral genome segment that copies itself.
Assay [13] concerns the target Left-right determination factor 2 (Homo sapiens) (UniProt O00292). The assay can be described thus: LEFTY2 binders on small-molecule microarrays, primary screen, biochemical, small-molecule microarray, 635 nm fluorescence scan (AID 1110). Conditions: LEFTY2 binding, higher = more signal.
Assay [14] deals with Calmodulin-1 (Homo sapiens) (UniProt P0DP23). The assay can be described thus: CALM1 binders on microarrays, EGTA buffer, profiling panel, biochemical, small-molecule microarray, Cy5-labelled CALM1 (AID 1111).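 Further: labelled calmodulin applied in Tris saline Tween buffer holding calcium plus EGTA and DTT.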 Conditions: Cy5-CALM1 binding fluorescence, higher = more signal.
Assay [15] has the same target. Nature of the assay: calcium-bound CALM1 binders on microarrays, profiling panel, artefact control for SMM control-protein annotation, biochemical, small-molecule microarray, Cy5-labelled CALM1, plus calcium (AID 1112).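 Further: score merges spot fluorescence with signal to noise from triplicate slides.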 Conditions: Cy5-CALM1 binding fluorescence, higher = more signal.
Assay [16] can be described thus: small-molecule microarray binders of probe aWnt5a, primary screen, biochemical, biotinylated probe, 635/667 nm fluorescence (AID 1113).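 Further: score merges 667 nm fluorescence intensity with signal-to-noise per printed feature.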 Conditions: higher = more signal.
The nature of assay [17]: small-molecule microarray binders of probe aShh, primary screen, biochemical, biotinylated probe, 635/667 nm fluorescence (AID 1114).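 Further: probe is biotin-labelled aShh protein from a stem cell growth factor screen; measures binding of labelled protein to compounds printed on the slide; score merges feature fluorescence at 667 nm with signal-to-noise.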 Conditions: higher = more signal.
Assay [18] is described as follows: small-molecule microarray binders of probe aNog, primary screen, biochemical, biotinylated probe, 635/667 nm fluorescence (AID 1115).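 Further: probe is biotinylated aNog protein used at 0.15 µg/mL for 1 h at 4 C; z-score combines 667 nm fluorescence of each spot with its signal to noise.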 The conditions noted are these: higher = more signal.
Assay [19] has as its target Torsin-1A-interacting protein 1 (Homo sapiens) (UniProt Q5JTV8). The assay can be described thus: LAP1 binders from COS7 cell lysate, primary screen, small-molecule microarray, 635/667 nm fluorescence (AID 1116). The conditions noted are these: COS7-hLAP1 lysate binding, 635 nm fluorescence, higher = more signal.
In assay [20] the target is Alpha-bungarotoxin (Bungarus multicinctus) (UniProt P60615). Nature of the assay: alpha-bungarotoxin binders on microarray, profiling panel, artefact control for SMM control protein annotation, biochemical, small-molecule microarray, Alexa647 label, 635/667 nm fluorescence (AID 1117). Conditions: alpha-BTX-A647 binding fluorescence, higher = more signal.

The source made the active and inactive calls.

Torsin-1A-interacting protein 1 (Homo sapiens), sequence (Q5JTV8 whole entry, looked up): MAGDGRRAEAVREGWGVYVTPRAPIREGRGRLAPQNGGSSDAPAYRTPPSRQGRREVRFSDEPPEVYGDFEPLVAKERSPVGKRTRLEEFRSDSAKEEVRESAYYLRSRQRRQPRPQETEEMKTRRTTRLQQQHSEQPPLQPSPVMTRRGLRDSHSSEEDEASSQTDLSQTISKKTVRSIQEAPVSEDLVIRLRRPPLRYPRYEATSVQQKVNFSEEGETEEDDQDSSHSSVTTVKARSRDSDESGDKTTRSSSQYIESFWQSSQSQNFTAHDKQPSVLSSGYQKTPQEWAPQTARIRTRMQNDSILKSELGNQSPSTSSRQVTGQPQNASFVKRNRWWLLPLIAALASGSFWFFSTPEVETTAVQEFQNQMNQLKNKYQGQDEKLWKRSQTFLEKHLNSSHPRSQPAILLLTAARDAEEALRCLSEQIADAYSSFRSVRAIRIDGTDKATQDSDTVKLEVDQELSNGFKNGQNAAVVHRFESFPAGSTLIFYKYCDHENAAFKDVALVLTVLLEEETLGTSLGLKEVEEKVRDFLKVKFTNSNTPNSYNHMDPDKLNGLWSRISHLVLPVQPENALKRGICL
Alpha-bungarotoxin (Bungarus multicinctus), sequence (P60615 whole entry, looked up): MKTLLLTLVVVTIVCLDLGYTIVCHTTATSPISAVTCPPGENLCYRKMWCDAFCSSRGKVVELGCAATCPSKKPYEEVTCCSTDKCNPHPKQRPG
Dickkopf-related protein 1 (Homo sapiens), sequence (O94907 whole entry, looked up): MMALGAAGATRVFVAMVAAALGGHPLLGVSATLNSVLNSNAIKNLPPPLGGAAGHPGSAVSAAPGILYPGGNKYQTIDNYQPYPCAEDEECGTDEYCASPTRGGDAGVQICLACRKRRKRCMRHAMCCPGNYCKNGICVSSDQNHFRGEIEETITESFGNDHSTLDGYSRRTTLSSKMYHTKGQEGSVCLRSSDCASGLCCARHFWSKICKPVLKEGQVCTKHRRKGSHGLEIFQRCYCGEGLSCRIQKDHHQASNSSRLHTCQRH
Follistatin-related protein 3 (Homo sapiens), sequence (O95633 whole entry, looked up): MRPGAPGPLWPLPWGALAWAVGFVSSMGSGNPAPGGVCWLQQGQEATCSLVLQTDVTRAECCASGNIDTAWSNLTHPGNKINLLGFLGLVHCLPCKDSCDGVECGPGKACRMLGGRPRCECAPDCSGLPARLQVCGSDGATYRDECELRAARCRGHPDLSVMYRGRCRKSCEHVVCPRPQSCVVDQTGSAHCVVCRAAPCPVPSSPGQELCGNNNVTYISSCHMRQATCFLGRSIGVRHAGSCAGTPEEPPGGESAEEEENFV
Fibroblast growth factor 10 (Homo sapiens), sequence (O15520 whole entry, looked up): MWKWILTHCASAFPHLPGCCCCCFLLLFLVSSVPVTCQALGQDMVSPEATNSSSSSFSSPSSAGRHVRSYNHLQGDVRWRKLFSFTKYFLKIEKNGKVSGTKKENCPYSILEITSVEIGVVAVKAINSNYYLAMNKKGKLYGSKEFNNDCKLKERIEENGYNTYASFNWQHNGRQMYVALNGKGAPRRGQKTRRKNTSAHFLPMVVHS
Left-right determination factor 2 (Homo sapiens), sequence (O00292 whole entry, looked up): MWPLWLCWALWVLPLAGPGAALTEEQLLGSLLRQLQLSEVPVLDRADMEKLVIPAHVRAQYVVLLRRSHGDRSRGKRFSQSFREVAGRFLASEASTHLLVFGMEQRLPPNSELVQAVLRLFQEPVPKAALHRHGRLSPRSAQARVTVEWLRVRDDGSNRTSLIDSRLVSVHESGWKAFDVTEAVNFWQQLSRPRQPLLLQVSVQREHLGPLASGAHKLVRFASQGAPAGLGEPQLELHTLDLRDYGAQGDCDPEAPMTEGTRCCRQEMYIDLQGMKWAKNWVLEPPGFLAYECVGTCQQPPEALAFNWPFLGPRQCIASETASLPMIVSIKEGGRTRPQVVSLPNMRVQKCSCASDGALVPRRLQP
Epidermal growth factor receptor (Homo sapiens), sequence (P00533 whole entry, looked up): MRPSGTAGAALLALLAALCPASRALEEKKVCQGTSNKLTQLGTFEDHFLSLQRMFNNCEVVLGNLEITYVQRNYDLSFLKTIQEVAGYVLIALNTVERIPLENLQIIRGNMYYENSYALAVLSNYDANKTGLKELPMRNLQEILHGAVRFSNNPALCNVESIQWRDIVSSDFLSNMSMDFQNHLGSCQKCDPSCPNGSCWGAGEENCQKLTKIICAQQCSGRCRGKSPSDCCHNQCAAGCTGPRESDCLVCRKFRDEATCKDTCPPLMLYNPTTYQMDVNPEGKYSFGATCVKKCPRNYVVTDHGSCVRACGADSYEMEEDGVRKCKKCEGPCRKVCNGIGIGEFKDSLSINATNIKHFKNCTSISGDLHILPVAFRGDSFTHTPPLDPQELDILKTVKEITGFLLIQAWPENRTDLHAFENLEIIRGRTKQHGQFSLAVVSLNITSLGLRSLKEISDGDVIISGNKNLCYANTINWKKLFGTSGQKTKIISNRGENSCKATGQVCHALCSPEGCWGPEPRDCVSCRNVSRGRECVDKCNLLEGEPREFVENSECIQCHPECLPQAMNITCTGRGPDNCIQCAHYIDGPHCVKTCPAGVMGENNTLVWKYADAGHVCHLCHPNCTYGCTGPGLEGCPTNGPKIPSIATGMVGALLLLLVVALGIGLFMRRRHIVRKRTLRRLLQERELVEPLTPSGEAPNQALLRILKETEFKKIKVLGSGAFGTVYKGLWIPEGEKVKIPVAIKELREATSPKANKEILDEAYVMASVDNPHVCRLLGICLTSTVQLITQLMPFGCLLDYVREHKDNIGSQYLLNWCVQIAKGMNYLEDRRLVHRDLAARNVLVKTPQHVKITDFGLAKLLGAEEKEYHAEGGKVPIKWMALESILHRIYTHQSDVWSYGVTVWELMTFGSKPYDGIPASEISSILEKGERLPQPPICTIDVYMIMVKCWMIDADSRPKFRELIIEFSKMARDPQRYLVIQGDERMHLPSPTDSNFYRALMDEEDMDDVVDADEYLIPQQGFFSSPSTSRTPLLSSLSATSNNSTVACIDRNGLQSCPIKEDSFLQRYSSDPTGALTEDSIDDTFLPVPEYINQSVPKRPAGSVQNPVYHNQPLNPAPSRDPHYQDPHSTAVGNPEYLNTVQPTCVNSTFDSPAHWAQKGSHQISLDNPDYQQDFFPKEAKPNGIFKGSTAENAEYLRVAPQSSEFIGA

For `COc1cc(CO)cc(I)c1O[C@H]1C=C(C(=O)NCCO)C[C@@H]2O[C@H]12`, the composite z-score in assay [1] amounted to 0.6; in assay [2], 0.298; in [3], 0.0558; in assay [5], 1.77; in assay [6], 1.33; in [7], 0.989. Besides, the composite z-score in assay [8] was determined as 1.45; in assay [9] it was 1.34; in assay [10], 0.643; in assay [11], 1.4; in assay [13], 0.873; in assay [14] it was 3.38. Moreover, the composite z-score in assay [15] is 1.48; in [16], 0.055; in assay [17], -0.352; in assay [18], -0.646; in [19], 1.94; in [20], 2.81. The z-score in assay [4] is 1 (inactive); in [12] it was -1.32.

On to `COCCCN1C(=O)[C@@]2(c3ccc([N+](=O)[O-])cc3)CC(=O)N(CC34CC5CC(CC(C5)C3)C4)[C@@H]2c2ccc(CO)cc21`, for which the composite z-score was 1.47 in assay [1]; -0.183 in assay [2]; -0.0705 in [3]; 0.329 in assay [5]; 0.541 in assay [6]; -0.557 in assay [7]. For the same compound, the composite z-score was 0.458 in assay [8]; -0.104 in assay [9]; 0.405 in assay [10]; 0.372 in assay [11]; -0.407 in assay [13]; -0.226 in assay [14]. Also, the composite z-score in [15] was -0.406; in assay [16] it was -0.096; in [17], -0.291; in [18], -0.461; in assay [19] it was -0.507; in assay [20] it was 0.241. Moreover, the z-score in [4] is -0.515 (inactive); in assay [12], -0.445.

Consider `C=CCOC(=O)[C@H]1[C@@H]2C(=O)O[C@@H](c3ccccc3)[C@@H](c3ccccc3)N2[C@@H](c2ccc(OCCOC(=O)[C@@H]3C[C@@H]4C(=O)N[C@@H](CCCC[N+](C)(C)C)C(=O)N4[C@@H]3c3ccc(O)cc3)cc2)[C@]12C(=O)Nc1ccc(I)cc12`, for which the composite z-score in assay [1] is 1.1; in assay [2] it was 0.031; in assay [3], -0.211; in [5] it was 1.2; in assay [6] it was 1.24; in assay [7], 0.934. Besides, the composite z-score in assay [8] worked out at 1.21; in assay [9], 1.07; in assay [10], 0.723; in [11], 1.41; in [13], 0.668; in assay [14], 0.167. In addition, the composite z-score was -0.49 in assay [15]; 0.0324 in [16]; 0.203 in assay [17]; 1.06 in assay [18]; 1.84 in assay [19]; 0.74 in assay [20]. Moreover, the z-score was -0.21 (inactive) in assay [4] and -2.84 in assay [12].

Take `COC(=O)[C@@]1(Cc2ccccc2)N=C(c2ccc(OCCCO)cc2)O[C@H]1c1ccccc1CN=[N+]=[N-]`: the composite z-score in [1] was 1.61; in assay [2] it was 0.287; in [3] it was 0.652; in [5] it was 0.722; in assay [6], 0.893; in assay [7] it was -0.0505. Moreover, the composite z-score in [8] was 0.323; in assay [9], 0.21; in assay [10] it was 1.09; in assay [11], 1.36; in assay [13] it was 0.024; in [14], -0.0422. The composite z-score was -0.193 in assay [15]; -0.0792 in assay [16]; -0.153 in assay [17]; -0.593 in [18]; 0.757 in assay [19]; 0.537 in [20]. Further, the figures for the z-score in [4] and in assay [12] were 12.9 (active) and -3.42, respectively.

On to `Cc1ccc(F)cc1S(=O)(=O)N[C@H]1CCN(Cc2ccc(OC(C)C)cc2)C1`, for which the composite z-score was 1.23 in [1]; -0.322 in [2]; -0.747 in [3]; 0.44 in assay [5]; 0.0619 in [6]; -0.437 in [7]. Besides, the composite z-score in [8] is 0.195; in assay [9] it was 0.577; in assay [10], -0.22; in assay [11], 1.34; in [13], 0.379; in [14], -0.781. Besides, the composite z-score in assay [15] was -1.43; in assay [16] it was -0.187; in [17], -0.0959; in [18], -0.131; in [19], 0.228; in assay [20], -0.494. For the same compound, the z-score in assay [4] is -0.24 (inactive); in [12], -3.4.

Turning to `CN(C)C(=O)[C@@]1(Cc2ccccc2CN=[N+]=[N-])COC(c2ccc(OCCCO)cc2)=N1`, the composite z-score in assay [1] is 0.508; in [2], 0.42; in assay [3] it was 1.01; in assay [5] it was -0.0391; in assay [6], -0.958; in assay [7] it was -0.916. Besides, the composite z-score in [8] is -0.522; in [9], -1.19; in assay [10], 0.744; in assay [11], 1.37; in assay [13], -1.09; in assay [14], 0.809. In addition, the composite z-score in assay [15] was 0.812; in assay [16], -0.0478; in assay [17], 0.0483; in assay [18], -0.226; in assay [19] it was -0.383; in [20], 1.3. Moreover, the values for the z-score in assay [4] and in [12] were -0.51 (inactive) and -2, respectively.

These data come from PubChem BioAssay.
